# Data reported in PubChem BioAssay.
# Calls of active or inactive are those of the source.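 How the source made its calls, unless noted: active means response below a set limit, under 55% cells CD8-positive and vesicle-bound, and CD8 cells' 90th-percentile brightness under 279; inactive means the rest.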
# Assay: TOR pathway reporter MEP2-GFP, retest of hits – S. cerevisiae, flow cytometry GFP, cherry picks, confirmation (AID 2272;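 active means GFP response above 150% of the DMSO control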;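 further: ratio of well signal to plate DMSO mean so 100% equals DMSO level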)
# Settings: S. cerevisiae MEP2-GFP strain, 3 h, at 10 µM, stronger effect = higher value
row,Structure (SMILES),GFP response vs DMSO
1,COc1cc(/C=C/C(=O)c2c(O)n(CCc3ccccc3)c(=O)[nH]c2=O)ccc1O,98.8% (inactive)
2,CCC(C)N1C(=O)/C(=C\c2cnc(N(C)C)nc2)C(=O)NC1=S (configuration not stated),104% (inactive)
3,CC1(C)OC(c2ccccc2)=C/C(=C/C=C2C(=O)NC(=S)NC2=O)O1,145% (inactive)
4,Cc1ccc(N2C(=O)NC(=O)/C(=C\c3cn(CC(=O)O)c4ccccc34)C2=O)cc1,100% (inactive)
5,CCN1C(=O)NC(=O)/C(=C\c2cn(CC(=O)N3CCCC3)c3ccccc23)C1=O,106% (inactive)
6,O=[N+]([O-])c1ccc(N2CCNCC2)cc1Sc1ccccn1,97.8% (inactive)
7,O=C1NC(=S)N(c2ccccc2)C(=O)/C1=C/c1ccco1,122% (inactive)
8,C[C@]12CCC(=O)C(O)=C1CC[C@@H]1[C@@H]2CC[C@]2(C)C(=O)CC[C@@H]12,102% (inactive)
9,CCCCn1c(=O)c(C(=O)Nc2ccsc2C(=O)OC)c(O)c2ccccc21,101% (inactive)

# Assay: yeast AGP1-GFP fluorescence change, single-dose – cell-based, flow cytometry, S. cerevisiae, cherry picks, confirmation (AID 2273;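 active means GFP response above 150% of the DMSO level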;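 further: median GFP channel fluorescence over the whole cell population gate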)
# Settings: S. cerevisiae AGP1-GFP strain, 3 h, at 10 µM
row,Structure (SMILES),"GFP response, % of DMSO"
1,COc1cc(/C=C/C(=O)c2c(O)n(CCc3ccccc3)c(=O)[nH]c2=O)ccc1O,102% (inactive)
2,CCC(C)N1C(=O)/C(=C\c2cnc(N(C)C)nc2)C(=O)NC1=S (configuration not stated),97.2% (inactive)
3,CC1(C)OC(c2ccccc2)=C/C(=C/C=C2C(=O)NC(=S)NC2=O)O1,92.3% (inactive)
4,Cc1ccc(N2C(=O)NC(=O)/C(=C\c3cn(CC(=O)O)c4ccccc34)C2=O)cc1,98.9% (inactive)
5,CCN1C(=O)NC(=O)/C(=C\c2cn(CC(=O)N3CCCC3)c3ccccc23)C1=O,102% (inactive)
6,O=[N+]([O-])c1ccc(N2CCNCC2)cc1Sc1ccccn1,97.2% (inactive)
7,O=C1NC(=S)N(c2ccccc2)C(=O)/C1=C/c1ccco1,103% (inactive)
8,C[C@]12CCC(=O)C(O)=C1CC[C@@H]1[C@@H]2CC[C@]2(C)C(=O)CC[C@@H]12,101% (inactive)
9,CCCCn1c(=O)c(C(=O)Nc2ccsc2C(=O)OC)c(O)c2ccccc21,102% (inactive)

# Assay: TOR pathway CIT2 reporter hit retest – S. cerevisiae, GFP fusion, cherry picks, mother/daughter gates, confirmation (AID 2274;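 active means GFP response above 150% of the DMSO level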)
# Settings: S. cerevisiae CIT2-GFP strain, flow cytometry, 3 h; at 10 µM; stronger effect = higher value
row,Structure (SMILES),"GFP response, % of DMSO"
1,COc1cc(/C=C/C(=O)c2c(O)n(CCc3ccccc3)c(=O)[nH]c2=O)ccc1O,115% (inactive)
2,CCC(C)N1C(=O)/C(=C\c2cnc(N(C)C)nc2)C(=O)NC1=S (configuration not stated),106% (inactive)
3,CC1(C)OC(c2ccccc2)=C/C(=C/C=C2C(=O)NC(=S)NC2=O)O1,119% (inactive)
4,Cc1ccc(N2C(=O)NC(=O)/C(=C\c3cn(CC(=O)O)c4ccccc34)C2=O)cc1,96.5% (inactive)
5,CCN1C(=O)NC(=O)/C(=C\c2cn(CC(=O)N3CCCC3)c3ccccc23)C1=O,100% (inactive)
6,O=[N+]([O-])c1ccc(N2CCNCC2)cc1Sc1ccccn1,96.5% (inactive)
7,O=C1NC(=S)N(c2ccccc2)C(=O)/C1=C/c1ccco1,84.8% (inactive)
8,C[C@]12CCC(=O)C(O)=C1CC[C@@H]1[C@@H]2CC[C@]2(C)C(=O)CC[C@@H]12,104% (inactive)
9,CCCCn1c(=O)c(C(=O)Nc2ccsc2C(=O)OC)c(O)c2ccccc21,95.9% (inactive)

# Same assay, conditions: S. cerevisiae CIT2-GFP strain, flow cytometry, 3 h; measured here: daughter cell gate; at 10 µM; stronger effect = higher value
row,Structure (SMILES),"GFP response, % of DMSO [%]"
1,COc1cc(/C=C/C(=O)c2c(O)n(CCc3ccccc3)c(=O)[nH]c2=O)ccc1O,114
2,CCC(C)N1C(=O)/C(=C\c2cnc(N(C)C)nc2)C(=O)NC1=S (configuration not stated),114
3,CC1(C)OC(c2ccccc2)=C/C(=C/C=C2C(=O)NC(=S)NC2=O)O1,121
4,Cc1ccc(N2C(=O)NC(=O)/C(=C\c3cn(CC(=O)O)c4ccccc34)C2=O)cc1,94.8
5,CCN1C(=O)NC(=O)/C(=C\c2cn(CC(=O)N3CCCC3)c3ccccc23)C1=O,101
6,O=[N+]([O-])c1ccc(N2CCNCC2)cc1Sc1ccccn1,96.5
7,C[C@]12CCC(=O)C(O)=C1CC[C@@H]1[C@@H]2CC[C@]2(C)C(=O)CC[C@@H]12,103
8,CCCCn1c(=O)c(C(=O)Nc2ccsc2C(=O)OC)c(O)c2ccccc21,93.8

# Same assay, conditions: S. cerevisiae CIT2-GFP strain, flow cytometry, 3 h; measured here: mother cell gate; at 10 µM; stronger effect = higher value
row,Structure (SMILES),"GFP response, % of DMSO [%]"
1,COc1cc(/C=C/C(=O)c2c(O)n(CCc3ccccc3)c(=O)[nH]c2=O)ccc1O,112
2,CCC(C)N1C(=O)/C(=C\c2cnc(N(C)C)nc2)C(=O)NC1=S (configuration not stated),90.2
3,CC1(C)OC(c2ccccc2)=C/C(=C/C=C2C(=O)NC(=S)NC2=O)O1,117
4,Cc1ccc(N2C(=O)NC(=O)/C(=C\c3cn(CC(=O)O)c4ccccc34)C2=O)cc1,96.6
5,CCN1C(=O)NC(=O)/C(=C\c2cn(CC(=O)N3CCCC3)c3ccccc23)C1=O,100
6,O=[N+]([O-])c1ccc(N2CCNCC2)cc1Sc1ccccn1,95.5
7,O=C1NC(=S)N(c2ccccc2)C(=O)/C1=C/c1ccco1,65.5
8,C[C@]12CCC(=O)C(O)=C1CC[C@@H]1[C@@H]2CC[C@]2(C)C(=O)CC[C@@H]12,105
9,CCCCn1c(=O)c(C(=O)Nc2ccsc2C(=O)OC)c(O)c2ccccc21,95.6

# Assay: reduced mouse 2C T cell binding to pMHC/ICAM-1 vesicles – MLPCN validation set, flow cytometry, LFA-1/ICAM-1 modulator project, pilot screen (AID 2523);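 on vesicle binding response: mean PE anti-B7-1 fluorescence of CD8+ cells relative to row control; 100% = QL9-loaded vesicles with DMSO vehicle in the same plate row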
# Settings: 2C mouse CD8+ T cells, at 7 µM, stronger effect = lower value; double positive events: measured here: CD8+/vesicle+ event percentage
Structure (SMILES),double positive events [%],vesicle binding response
CCC(COC(=O)c1cc(OC)c(OC)c(OC)c1)(c1ccccc1)N(C)C (configuration not stated),73.3,306% (inactive)
Nc1ccc([As](=O)(O)O)cc1,53.2,190% (inactive)
CCCC(C)(COC(N)=O)COC(=O)NC(C)C (configuration not stated),64.3,111% (inactive)
c1cnc2c(c1)ccc1ncccc12,64.8,165% (inactive)
NCCc1ccc(O)cc1,60,185% (inactive)
C[C@]12CC[C@@H]3c4ccc(O)c(O)c4CC[C@H]3[C@@H]1CC[C@@H]2O,51,107% (inactive)
CC(CCc1ccccc1)NC(C)C(O)c1ccc(O)cc1 (configuration not stated),49,166% (inactive)
Clc1ccc(COC(Cn2ccnc2)c2ccc(Cl)cc2Cl)c(Cl)c1 (configuration not stated),71.9,306% (inactive)
CC12CN3CC(c4ccccc4)(CN(C1)C31CCCCC1)C2=O,60.1,232% (inactive)
c1ccc2c(c1)OCC(C1=NCCN1)O2 (configuration not stated),56.2,163% (inactive)
COc1cc(/C=C2\C(=O)NC(=O)N(c3ccccc3)C2=O)c([N+](=O)[O-])cc1OC,61.7,106% (inactive)
CC12CCC3C(CC=C4CC5(CCC43C)OCCO5)C1CCC2=O (configuration not stated),65.4,179% (inactive)
COc1ccc2c3c([nH]c2c1)C(C)=NCC3,57.1,218% (inactive)
CCCC(=O)OCC[N+](C)(C)C,63.6,145% (inactive)
C[C@]12CCC(=O)C=C1CC[C@@H]1[C@@H]2C(=O)C[C@]2(C)C(=O)CC[C@@H]12,61,259% (inactive)
Cc1nc2ccccc2c(=O)n1-c1ccc(C(=O)O)cc1,63.4,165% (inactive)
Cc1c2ccncc2c(C)c2c1[nH]c1ccccc12,61,710% (inactive)
CC/C(=C\C=C\[C@@H]1C=C[C@@H]2CCC[C@H]2[C@@H]1C(=O)c1ccc[nH]1)[C@@H]1O[C@@H]([C@@H](C)C(=O)O)CC[C@@H]1C,60.2,275% (inactive)
C[C@]12CCC(=O)C(O)=C1CC[C@@H]1[C@@H]2CC[C@]2(C)C(=O)CC[C@@H]12,68.3,118% (inactive)
CN1[C@@H]2CC[C@H]1CC(OC(=O)C1C=Nc3ccccc31)C2 (some centres not stated),52.3,136% (inactive)
O=C1CSC2N1CCNC21CCCCC1 (configuration not stated),64.1,191% (inactive)
C[C@H]1CCCC(=O)CCCCCc2cc(O)cc(O)c2C(=O)O1,60.2,160% (inactive)
CC(=O)Nc1cc([As](=O)(O)O)ccc1O,62.8,170% (inactive)
NCC(O)c1ccc(O)cc1 (configuration not stated),66.5,150% (inactive)
